Pf growth 48h: Primary qHTS for delayed death inhibitors of the malarial parasite plastid, 48 hour incubation | P. falciparum luciferase growth in erythrocytes, 48 h | Potency, µM (titrated, usually from 28.7 µM), most hits filed as inhibitors | 310,000 tested, 5.9% active | AID 504832, 2011
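Luciferase-expressing parasites in RBCs, 2% Hct / 0.1% parasitemia final; RPMI 1640 + 0.5% Albumax; 37 C, 5% CO2, one generation; luminescence read-out, lower signal = inhibition.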
AMA1 RON2 block: qHTS for Inhibitors of AMA1-RON; Towards Development of Antimalarial Drug Lead: Primary Screen | Plasmodium falciparum AMA1 (3D7) - RON2 peptide interaction | AlphaScreen AMA1-biotinylated RON2 peptide binding | Potency, µM (titrated, usually from 58.2 µM), hits mostly inhibitors | 360,000 tested, 0.2% active; further: nearly all actives have a fitted effect of over 45% in size
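AMA1 (3D7) with his tag at 25 nM final met compounds first, then biotinylated RON2 peptide at 25 nM; detection used donor plus acceptor beads, 10 µg/mL apiece, read by AlphaScreen after 30 min at room temperature.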
Pf growth 96h: Primary qHTS for delayed death inhibitors of the malarial parasite plastid, 96 hour incubation | Potency, µM (titrated, usually from 28.7 µM), usual class: inhibitors | P. falciparum luciferase reporter growth, 96 h | 320,000 tested, 6.9% active | AID 504834, 2011
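Luminescence readout: decreased luciferase signal marks inhibited growth of reporter-expressing P. falciparum in infected red cells (2% hematocrit, 0.05% parasitemia final), exposed to compound two generations (96 h, 37 C, 5% CO2).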
SARS PLP yeast: qHTS of Yeast-based Assay for SARS-CoV PLP; AID 485353, 2010; 330,000 tested, 0.19% active; Potency, µM (highest dose often 32.9 µM), hits mostly activators; S. cerevisiae expressing SARS-CoV PLpro, growth rescue; calls by dose curve; further: nearly all actives have a fitted effect of over 55% in size
Each line names hits and unclear results; the compound was inactive in the other large screens. Shown are actives, neighbours in structure and some others; about 9.4% of the full set was active somewhere. Unless noted, the call rests on the fitted dose curve; in most records, active means well fitted curve in the direction sought with a large enough effect; inconclusive means small, poorly fitted or top-dose-only effect, or another doubt; inactive means no such curve, though single readings can be large; an effect the other way counts as inactive or inconclusive.

Cc1cccc(NC(=O)Nc2nnc(N3CCCCC3C)s2)c1C (centres undefined)	Pf growth 96h 2.1µM (no result: Pf growth 48h)
O=C(CSc1nc2c(sc3ccccc32)c(=O)n1Cc1ccco1)NCC1CCCO1 (centres undefined)	Pf growth 48h 8.3µM, Pf growth 96h 9.3µM
CC(C)CC(C)c1cc(N)nc2nc3ccccc3n12 (centres undefined)	Pf growth 48h 10µM, Pf growth 96h 12µM
O=C(Nc1ccccc1F)c1ccc(Cn2cc(Cl)cn2)cc1	none
NS(=O)(=O)c1ccc(NC(=O)c2cc(=O)c3ccccc3o2)cc1	Pf growth 96h inconclusive
COc1ccc(C(=O)N(CC2CCCO2)C(C(=O)NC2CCCC2)c2ccc(C)cc2)cc1OC (centres undefined)	Pf growth 48h inconclusive, Pf growth 96h inconclusive
CCCNC(=O)NC(=O)CN1C(=O)NC(C)(c2ccc(C)cc2)C1=O (centres undefined)	Pf growth 96h 13.1µM
N#CC1=C(N)Oc2cc(O)ccc2C1c1cccnc1 (centres undefined)	none
Cc1ccc(C(C(=O)NC2CCCC2)N(Cc2ccc3c(c2)OCO3)C(=O)c2snc(C(N)=O)c2N)cc1 (centres undefined)	Pf growth 48h 7.38µM, Pf growth 96h 8.28µM
CCC(=O)N1CCCc2cc(S(=O)(=O)N3CCN(c4ccccc4F)CC3)ccc21	none (no result: Pf growth 48h)
CC(C)(C)OC(=O)NCc1ccc(NC(=O)c2nc[nH]c2C(=O)NCCNC(=O)c2[nH]cnc2C(=O)Nc2ccc(CNC(=O)OC(C)(C)C)cc2)cc1	none (no result: Pf growth 48h, Pf growth 96h)
CCOc1ccccc1C(=O)NC1CC2CCCC(C1)N2Cc1nnnn1Cc1ccco1 (centres undefined)	Pf growth 48h 12µM, Pf growth 96h inconclusive
CCN(CC)CCCNC(=S)N(Cc1cccnc1)Cc1cc2cc(C)ccc2[nH]c1=O	Pf growth 48h 2.3µM, Pf growth 96h 5.9µM
COc1ccc(CN(C)c2nc(-c3cccnc3)nc3ccccc23)cc1OC	none (no result: AMA1 RON2 block)
C=CCC(C#N)(c1ccc(OC)c(OC)c1)c1cnccn1 (centres undefined)	Pf growth 48h 13µM, Pf growth 96h inconclusive
O=C(COc1cc2oc(=O)c3c(c2cc1Cl)CCC3)NCCCN1CCCC1=O	Pf growth 48h inconclusive, Pf growth 96h 13.1µM
O=C1CSC(=S)N1/N=C/c1ccc(Cl)c([N+](=O)[O-])c1	Pf growth 48h inconclusive, Pf growth 96h inconclusive (no result: AMA1 RON2 block)
Cc1ccc(S(=O)(=O)c2cc3c(=O)n4ccccc4nc3n(CCCN3CCOCC3)c2=N)cc1C	Pf growth 48h inconclusive, Pf growth 96h inconclusive
COc1cc(NC(=O)Cc2cccs2)cc(OC)c1	Pf growth 96h 10µM
S=C(NCCN1CCOCC1)N/N=C/c1cccs1	Pf growth 48h 3.3µM, Pf growth 96h 2.3µM
Cn1c(=O)c(C(=O)c2ccccc2)nc2ccccc21	none (no result: Pf growth 48h)
COc1ccc(CNC(=O)CC2C(=O)NCCN2CC(C)(C)C)c(OC)c1 (centres undefined)	Pf growth 96h 10µM
CC(=O)c1ccc(OCC(=O)c2ccc(-c3ccccc3)cc2)cc1	none
CCCn1c(CCC(=O)Nc2ccccc2Cc2ccccc2)nc2cc(S(=O)(=O)N3CCOCC3)ccc21	Pf growth 96h 2.3µM (no result: Pf growth 48h)
O=C1OC(c2ccc(Br)cc2)=N/C1=C\c1ccco1	none
COc1cccc(NC(=O)[C@H](CC(C)C)NC(=O)N2CCn3c2nc2ccccc23)c1	Pf growth 48h inconclusive, Pf growth 96h 5.9µM
CCOC(=O)c1cc(NC(=O)c2cccs2)ccc1N1CCOCC1	none
CC(C)Cn1c(-c2cccs2)nc2ccccc21	none (no result: Pf growth 96h)
FC(F)(F)c1ccc(Cl)c(-n2c(Cc3cccs3)n[nH]c2=S)c1	Pf growth 48h inconclusive, Pf growth 96h inconclusive
c1cncc(-c2nc(N3CCCCCC3)c3ccccc3n2)c1	Pf growth 48h 0.465µM (no result: Pf growth 96h)
COc1cc2c(cc1OC)CN(C1CCC(C(C)(C)C)CC1)CC2 (centres undefined)	none (no result: Pf growth 48h, Pf growth 96h, SARS PLP yeast)
CCOc1ccc(CC(=O)Nc2sc(Cc3ccccc3)cc2C(N)=O)cc1OCC	Pf growth 96h 12µM (no result: Pf growth 48h)
NC(=O)CSc1nc2ccccc2n1-c1ccccc1	Pf growth 96h 9.3µM
O=C(/C=C\c1ccco1)Nc1ccc(N2CCN(C(=O)c3ccccc3)CC2)cc1	Pf growth 48h inconclusive, Pf growth 96h 5.86µM
O=C(c1ccccc1)N1CCN(c2ccccc2)CC1	none (no result: Pf growth 48h, Pf growth 96h, SARS PLP yeast)
COC(=O)[C@@]12CCCN1[C@H](c1ccc(-c3cccc(Cl)c3)c(OC)c1)[C@H]1C(=O)N(C)C(=O)[C@H]12	Pf growth 48h 2.3µM, Pf growth 96h 0.33µM
CCOC(=O)C1=C(C)NC(=O)NC1c1ccc(-c2ccc(Cl)cc2)o1 (centres undefined)	none

Screening data from PubChem.
